Results reported in the supplement of paper PMC10849652.
About 8,800 targets were measured; listed, in parts, are those with a hit and a random draw of the rest. About 0.5% of all pairs of compound and target were hits. Unmarked numbers belong to inactive results.

Experiments:
Assay in all cases: log2 fold change, soluble protein after heating vs DMSO (PISA); higher = thermal stabilisation; K562 lysate, 10 uM; active = over 0.2 and 3.5 SD of the protein, either way, in both replicates (recomputed)
alvocidib = compound: CN1CC[C@H](c2c(O)cc(O)c3c(=O)cc(-c4ccccc4Cl)oc23)[C@H](O)C1 [alvocidib]
In short: (§1)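 To prepare the extract, K562 pellets were dounce-homogenised in PBS pH 7.4 with 1 mM MgCl2, giving crude material at 1 mg/mL protein. This was treated with 10 μM compound for 30 min, then heated in aliquots for 3 min over 48°C-58°C before pooling and addition of NP-40 to 0.5% at 4°C. Centrifugation at 21,000xg for 90 min left soluble protein in the supernatant, which TMTpro 16plex LC-MS/MS quantified with equalised channel sums. Results are log-two fold changes in thermal stability compared with solvent controls, from duplicates.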

Tubastatin A = compound: CN1CCc2c(c3ccccc3n2Cc2ccc(C(=O)NO)cc2)C1 [Tubastatin A]
In short: as §1

[1] = compound: CNC(=O)C1=CC=CC=C1NC2=NC(=NC=C2Cl)NC3=C(C=C(C=C3)N4CCOCC4)OC
In short: as §1

defactinib = compound: CNC(=O)c1ccc(Nc2ncc(C(F)(F)F)c(NCc3nccnc3N(C)S(C)(=O)=O)n2)cc1 [defactinib]
In short: as §1

[2] = compound: CNc1nc(-c2ccc3c(N)n[nH]c3c2)cc(N2C[C@@H](C(=O)NC3CCCCC3)CC[C@H]2C)n1
In short: as §1

encorafenib = compound: COC(=O)N[C@@H](C)CNc1nccc(-c2cn(C(C)C)nc2-c2cc(Cl)cc(NS(C)(=O)=O)c2F)n1 [encorafenib]
In short: as §1

[3] = compound: COC(=O)[C@H](CCSC)NC(=O)C1=C(C=C(C=C1)NC[C@H](CS)N)C2=CC=CC=C2
In short: as §1

[4] = compound: COc1cc2nc(-c3cc(F)ccc3O)nc(N[C@@H]3CNC[C@H]3C(C)(C)O)c2cc1OC
In short: as §1

lapatinib = compound: CS(=O)(=O)CCNCc1ccc(-c2ccc3ncnc(Nc4ccc(OCc5cccc(F)c5)c(Cl)c4)c3c2)o1 [lapatinib]
In short: as §1

pictilisib = compound: CS(=O)(=O)N1CCN(Cc2cc3nc(-c4cccc5[nH]ncc45)nc(N4CCOCC4)c3s2)CC1 [pictilisib]
In short: as §1

crizotinib = compound: C[C@@H](Oc1cc(-c2cnn(C3CCNCC3)c2)cnc1N)c1c(Cl)ccc(F)c1Cl [crizotinib]
In short: as §1

[5] = compound: C[C@H](C1=CC=C(C=C1)C(=O)NC2=C3C=CNC3=NC=C2)N
In short: as §1

duvelisib = compound: C[C@H](Nc1ncnc2nc[nH]c12)c1cc2cccc(Cl)c2c(=O)n1-c1ccccc1 [duvelisib]
In short: as §1

gandotinib = compound: Cc1cc(Nc2cc(CN3CCOCC3)c3nc(C)c(Cc4ccc(Cl)cc4F)n3n2)n[nH]1 [gandotinib]
In short: as §1

tozasertib = compound: Cc1cc(Nc2cc(N3CCN(C)CC3)nc(Sc3ccc(NC(=O)C4CC4)cc3)n2)n[nH]1 [tozasertib]
In short: as §1

doramapimod = compound: Cc1ccc(-n2nc(C(C)(C)C)cc2NC(=O)Nc2ccc(OCCN3CCOCC3)c3ccccc23)cc1 [doramapimod]
In short: as §1

bafetinib = compound: Cc1ccc(NC(=O)c2ccc(CN3CC[C@H](N(C)C)C3)c(C(F)(F)F)c2)cc1Nc1nccc(-c2cncnc2)n1 [bafetinib]
In short: as §1

[6] = compound: Cc1cccc(CC(=O)N2CCc3c2ccc(-c2cn(C)c4ncnc(N)c24)c3F)n1
In short: as §1

alisertib = compound: COc1cc(Nc2ncc3c(n2)-c2ccc(Cl)cc2C(c2c(F)cccc2OC)=NC3)ccc1C(=O)O [alisertib]
In short: as §1

gefitinib = compound: COc1cc2ncnc(Nc3ccc(F)c(Cl)c3)c2cc1OCCCN1CCOCC1 [gefitinib]
In short: as §1

Chain of UniProt O75477 (O75477 whole entry, looked up): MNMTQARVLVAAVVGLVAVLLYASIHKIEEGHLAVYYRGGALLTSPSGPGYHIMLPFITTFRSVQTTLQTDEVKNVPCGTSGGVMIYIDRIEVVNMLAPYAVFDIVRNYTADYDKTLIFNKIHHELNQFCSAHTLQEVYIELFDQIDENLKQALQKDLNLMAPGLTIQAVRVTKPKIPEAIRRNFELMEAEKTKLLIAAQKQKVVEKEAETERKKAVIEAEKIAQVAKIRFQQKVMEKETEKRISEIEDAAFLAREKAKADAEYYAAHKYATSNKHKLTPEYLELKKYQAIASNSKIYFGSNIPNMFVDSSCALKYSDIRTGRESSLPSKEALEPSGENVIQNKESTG
Chain of UniProt Q9NWS6 (Q9NWS6 whole entry, looked up): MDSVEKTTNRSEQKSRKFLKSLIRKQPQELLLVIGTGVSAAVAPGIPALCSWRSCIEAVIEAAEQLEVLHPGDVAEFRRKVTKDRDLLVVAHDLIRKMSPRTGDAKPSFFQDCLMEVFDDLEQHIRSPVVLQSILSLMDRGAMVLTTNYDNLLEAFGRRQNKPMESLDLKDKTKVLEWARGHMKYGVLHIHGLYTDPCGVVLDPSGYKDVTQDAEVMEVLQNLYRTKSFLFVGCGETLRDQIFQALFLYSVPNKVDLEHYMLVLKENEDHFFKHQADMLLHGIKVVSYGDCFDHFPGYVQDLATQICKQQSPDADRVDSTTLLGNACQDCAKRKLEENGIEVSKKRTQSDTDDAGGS
Chain of UniProt Q14153 (Q14153 whole entry, looked up): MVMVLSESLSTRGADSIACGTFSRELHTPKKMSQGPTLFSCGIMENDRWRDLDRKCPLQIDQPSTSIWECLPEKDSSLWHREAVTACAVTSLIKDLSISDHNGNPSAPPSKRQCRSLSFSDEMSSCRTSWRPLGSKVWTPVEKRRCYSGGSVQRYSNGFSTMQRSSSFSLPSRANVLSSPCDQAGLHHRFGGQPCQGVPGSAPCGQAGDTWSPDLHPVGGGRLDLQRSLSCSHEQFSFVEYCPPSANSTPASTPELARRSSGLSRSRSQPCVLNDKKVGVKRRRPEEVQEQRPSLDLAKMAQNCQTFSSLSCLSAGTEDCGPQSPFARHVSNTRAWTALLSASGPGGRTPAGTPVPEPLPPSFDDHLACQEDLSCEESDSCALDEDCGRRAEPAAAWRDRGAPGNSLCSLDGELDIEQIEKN
Chain of UniProt Q9NVI1 (Q9NVI1 whole entry, looked up): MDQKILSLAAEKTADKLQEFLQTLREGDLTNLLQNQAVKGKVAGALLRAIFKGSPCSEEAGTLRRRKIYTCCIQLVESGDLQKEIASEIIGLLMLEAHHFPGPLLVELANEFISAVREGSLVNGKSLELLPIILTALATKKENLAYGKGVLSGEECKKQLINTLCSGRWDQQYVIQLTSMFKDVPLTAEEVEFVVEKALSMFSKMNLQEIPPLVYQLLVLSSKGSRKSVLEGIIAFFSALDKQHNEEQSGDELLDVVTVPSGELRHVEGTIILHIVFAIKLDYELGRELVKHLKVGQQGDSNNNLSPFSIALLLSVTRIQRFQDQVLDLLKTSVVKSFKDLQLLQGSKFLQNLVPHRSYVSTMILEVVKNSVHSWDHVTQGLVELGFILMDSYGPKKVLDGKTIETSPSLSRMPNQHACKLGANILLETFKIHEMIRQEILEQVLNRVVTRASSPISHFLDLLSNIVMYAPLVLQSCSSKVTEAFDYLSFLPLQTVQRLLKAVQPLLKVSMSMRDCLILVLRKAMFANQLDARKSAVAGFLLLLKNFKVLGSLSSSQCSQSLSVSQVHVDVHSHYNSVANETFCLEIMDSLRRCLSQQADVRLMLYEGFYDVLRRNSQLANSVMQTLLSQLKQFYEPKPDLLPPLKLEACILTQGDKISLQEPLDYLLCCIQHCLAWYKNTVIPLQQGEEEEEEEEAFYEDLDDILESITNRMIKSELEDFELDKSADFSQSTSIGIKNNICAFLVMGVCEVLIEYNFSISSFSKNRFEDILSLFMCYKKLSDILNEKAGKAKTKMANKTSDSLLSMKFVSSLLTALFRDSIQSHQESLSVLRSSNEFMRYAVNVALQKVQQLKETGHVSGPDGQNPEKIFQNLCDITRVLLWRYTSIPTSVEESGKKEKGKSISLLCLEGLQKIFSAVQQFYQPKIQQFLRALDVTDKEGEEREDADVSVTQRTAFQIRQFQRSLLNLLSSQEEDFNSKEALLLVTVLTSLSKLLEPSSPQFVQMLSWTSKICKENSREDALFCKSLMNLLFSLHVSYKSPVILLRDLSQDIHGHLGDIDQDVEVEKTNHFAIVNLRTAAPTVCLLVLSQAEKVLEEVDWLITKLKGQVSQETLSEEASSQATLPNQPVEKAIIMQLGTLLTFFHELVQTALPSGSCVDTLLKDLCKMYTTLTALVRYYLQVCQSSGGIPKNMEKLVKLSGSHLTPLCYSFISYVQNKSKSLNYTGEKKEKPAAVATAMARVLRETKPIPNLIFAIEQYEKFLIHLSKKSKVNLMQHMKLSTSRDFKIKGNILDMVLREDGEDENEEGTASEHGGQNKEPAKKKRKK
Chain of UniProt P26378 (P26378 whole entry, looked up): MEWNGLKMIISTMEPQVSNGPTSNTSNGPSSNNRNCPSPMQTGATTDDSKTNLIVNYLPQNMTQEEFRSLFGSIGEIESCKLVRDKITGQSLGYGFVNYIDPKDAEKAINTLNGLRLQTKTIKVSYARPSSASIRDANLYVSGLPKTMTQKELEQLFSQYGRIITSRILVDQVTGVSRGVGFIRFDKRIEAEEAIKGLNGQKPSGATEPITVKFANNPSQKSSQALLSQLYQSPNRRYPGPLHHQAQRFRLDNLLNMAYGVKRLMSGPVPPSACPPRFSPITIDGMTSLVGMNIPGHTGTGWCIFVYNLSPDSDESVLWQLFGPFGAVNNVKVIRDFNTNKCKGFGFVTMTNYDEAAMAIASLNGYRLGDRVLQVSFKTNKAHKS
Chain of UniProt Q13409 (Q13409 whole entry, looked up): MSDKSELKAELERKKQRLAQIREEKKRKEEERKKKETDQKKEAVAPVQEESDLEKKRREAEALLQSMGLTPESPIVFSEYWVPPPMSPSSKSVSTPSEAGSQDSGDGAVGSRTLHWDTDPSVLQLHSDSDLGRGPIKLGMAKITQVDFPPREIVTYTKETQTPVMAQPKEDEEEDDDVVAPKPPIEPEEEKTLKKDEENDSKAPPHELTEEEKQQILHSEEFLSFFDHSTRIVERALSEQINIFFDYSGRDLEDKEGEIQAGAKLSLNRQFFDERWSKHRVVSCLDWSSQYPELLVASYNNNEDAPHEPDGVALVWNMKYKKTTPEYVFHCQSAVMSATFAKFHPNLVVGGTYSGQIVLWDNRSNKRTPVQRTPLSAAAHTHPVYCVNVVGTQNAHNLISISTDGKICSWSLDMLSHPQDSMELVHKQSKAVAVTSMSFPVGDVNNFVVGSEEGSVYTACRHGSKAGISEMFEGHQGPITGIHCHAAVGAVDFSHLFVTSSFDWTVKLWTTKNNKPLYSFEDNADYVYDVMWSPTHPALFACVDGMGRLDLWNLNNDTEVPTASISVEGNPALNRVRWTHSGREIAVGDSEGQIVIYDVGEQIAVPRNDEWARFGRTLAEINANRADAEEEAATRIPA
Chain of UniProt P60981 (P60981 whole entry, looked up): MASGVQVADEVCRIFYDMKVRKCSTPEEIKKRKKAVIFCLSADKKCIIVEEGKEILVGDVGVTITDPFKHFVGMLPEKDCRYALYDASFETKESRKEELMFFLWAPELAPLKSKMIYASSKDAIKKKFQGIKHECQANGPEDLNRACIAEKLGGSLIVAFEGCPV
Chain of UniProt Q06547 (Q06547 whole entry, looked up): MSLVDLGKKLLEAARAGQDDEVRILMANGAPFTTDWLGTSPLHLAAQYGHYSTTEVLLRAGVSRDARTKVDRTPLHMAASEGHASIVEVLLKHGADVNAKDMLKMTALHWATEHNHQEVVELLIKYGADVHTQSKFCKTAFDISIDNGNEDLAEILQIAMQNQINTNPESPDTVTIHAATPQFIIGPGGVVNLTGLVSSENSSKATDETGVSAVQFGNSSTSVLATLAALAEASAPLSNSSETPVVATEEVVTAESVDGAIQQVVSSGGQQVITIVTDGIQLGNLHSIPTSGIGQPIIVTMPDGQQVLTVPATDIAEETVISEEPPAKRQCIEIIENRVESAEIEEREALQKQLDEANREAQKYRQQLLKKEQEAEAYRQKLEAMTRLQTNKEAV
Chain of UniProt Q8WWZ3 (Q8WWZ3 whole entry, looked up): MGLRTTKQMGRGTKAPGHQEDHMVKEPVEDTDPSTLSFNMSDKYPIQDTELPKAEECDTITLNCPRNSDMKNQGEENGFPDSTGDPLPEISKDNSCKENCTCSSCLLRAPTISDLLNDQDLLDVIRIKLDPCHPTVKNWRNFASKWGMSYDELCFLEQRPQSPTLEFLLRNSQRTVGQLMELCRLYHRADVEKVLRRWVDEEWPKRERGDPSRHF
Chain of UniProt O75071 (O75071 whole entry, looked up): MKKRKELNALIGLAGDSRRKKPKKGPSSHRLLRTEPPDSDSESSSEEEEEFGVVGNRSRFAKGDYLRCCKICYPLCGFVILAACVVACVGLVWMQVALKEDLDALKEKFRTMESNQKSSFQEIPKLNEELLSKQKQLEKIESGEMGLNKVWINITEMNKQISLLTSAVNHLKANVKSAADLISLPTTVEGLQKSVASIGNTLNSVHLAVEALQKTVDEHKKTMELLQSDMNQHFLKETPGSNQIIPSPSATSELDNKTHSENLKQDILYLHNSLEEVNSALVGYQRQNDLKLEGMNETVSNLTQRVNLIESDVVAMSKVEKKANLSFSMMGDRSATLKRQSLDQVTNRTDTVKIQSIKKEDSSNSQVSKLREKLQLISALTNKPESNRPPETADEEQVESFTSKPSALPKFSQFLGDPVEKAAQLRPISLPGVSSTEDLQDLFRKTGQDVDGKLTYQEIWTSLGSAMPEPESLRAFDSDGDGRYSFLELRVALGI

Row | Target | log2 fold change (alvocidib) | log2 fold change (Tubastatin A) | log2 fold change [1] | log2 fold change (defactinib) | log2 fold change [2] | log2 fold change (encorafenib) | log2 fold change [3] | log2 fold change [4] | log2 fold change (lapatinib) | log2 fold change (pictilisib) | log2 fold change (crizotinib) | log2 fold change [5] | log2 fold change (duvelisib) | log2 fold change (gandotinib) | log2 fold change (tozasertib) | log2 fold change (doramapimod) | log2 fold change (bafetinib) | log2 fold change [6] | log2 fold change (alisertib) | log2 fold change (gefitinib)
1 | DYNC1I2 isoform 2 (UniProt Q13409) | 0.065 | 0.002 | -0.02 | 0.001 | -0.039 | 0.011 | 0.056 | 0.096 | 0.029 | 0.078 | -0.031 | 0.096 | 0.015 | -0.132 | 0.001 | -0.011 | -0.041 | -0.012 | – | –
2 | GALNT2 (UniProt Q10471) | -0.069 | 0.073 | -0.004 | 0.008 | -0.057 | 0.048 | -0.047 | -0.021 | -0.016 | -0.039 | 0.009 | -0.074 | -0.044 | 0.272 (active) | 0.047 | -0.014 | -0.002 | 0.18 | 0.028 | -0.021
3 | FAM118A (UniProt Q9NWS6) | 0.006 | -0.153 | 0.077 | -0.007 | 0.002 | -0.017 | 0.002 | 0.03 | 0.02 | -0.006 | -0.054 | -0.09 | 0.019 | 0.002 | -0.016 | -0.013 | -0.059 | 0.118 | 0.008 | 0.003
4 | EFCAB14 (UniProt O75071) | -0.056 | 0.077 | 0.01 | -0.007 | -0.058 | 0.038 | -0.086 | 0.012 | -0.051 | -0.058 | 0.006 | 0.037 | 0.022 | 0.064 | 0.086 | 0.011 | -0.002 | -0.084 | 0.063 | -0.131
5 | ELAVL4 (UniProt P26378) | 0.019 | -0.125 | 0.036 | -0.007 | -0.003 | 0.003 | 0.211 | -0.031 | -0.017 | – | -0.065 | -0.064 | 0.03 | -0.034 | 0.05 | 0.035 | – | -0.061 | 0.136 | 0.056
6 | DSTN (UniProt P60981) | -0.011 | -0.089 | 0.015 | 0.002 | -0.072 | -0.011 | -0.071 | -0.02 | 0.01 | 0.008 | 0.007 | -0.02 | -0.001 | -0.023 | 0.031 | -0.015 | 0.057 | 0.019 | -0.013 | -0.043
7 | EDARADD (UniProt Q8WWZ3) | -0.015 | -0.003 | 0.019 | 0.009 | -0.068 | 0.013 | -0.072 | 0.027 | -0.037 | -0.122 | 0.027 | -0.049 | 0.015 | 0.074 | 0.082 | 0.086 | 0 | -0.027 | -0.075 | 0.043
8 | FBRSL1, A0A3B3IRR3 | -0.051 | -0.004 | -0.074 | -0.002 | 0.008 | 0.021 | -0.03 | – | – | -0.064 | 0.086 | -0.114 | 0.035 | 0.032 | -0.105 | -0.161 | -0.089 | 0.146 | -0.018 | 0.014
9 | ERBIN isoform 8 (UniProt Q96RT1) | -0.01 | 0.031 | 0.025 | -0.031 | -0.028 | 0.013 | -0.029 | -0.001 | -0.011 | 0.012 | -0.026 | -0.056 | 0.005 | 0.012 | -0.013 | 0.02 | -0.002 | 0.029 | -0.028 | 0.03
10 | FANCI (UniProt Q9NVI1) | 0.063 | -0.097 | 0.014 | 0.01 | -0.036 | 0.002 | 0.052 | 0.01 | -0.015 | -0.034 | -0.09 | 0.06 | 0.001 | -0.199 | 0.002 | -0.003 | -0.032 | -0.011 | 0 | -0.002
11 | ERLIN1 (UniProt O75477) | 0.006 | -0.058 | -0.001 | -0.024 | -0.066 | 0.086 | -0.216 (active) | -0.028 | -0.041 | -0.01 | 0.032 | -0.094 | -0.011 | 0.033 | 0.019 | 0.048 | -0.027 | 0.03 | -0.007 | 0.035
12 | GABPB1 isoform 3 (UniProt Q06547) | -0.013 | -0.299 (active) | -0.055 | -0.025 | -0.039 | -0.006 | 0.099 | 0.016 | -0.057 | -0.086 | 0.001 | -0.007 | 0.068 | 0 | -0.001 | -0.029 | -0.149 | 0.043 | – | –
13 | EP300 (UniProt Q09472) | -0.098 | 0.035 | -0.026 | 0.066 | 0.006 | 0.031 | 0.105 | -0.056 | 0.062 | -0.078 | 0.047 | -0.101 | -0.037 | -0.047 | 0.065 | -0.016 | 0.044 | 0.089 | -0.121 | -0.054
14 | EXOC1 (UniProt Q9NV70) | 0.01 | -0.139 | 0.006 | 0.022 | -0.086 | 0.014 | 0.012 | -0.015 | -0.013 | 0.029 | -0.041 | 0.04 | 0.016 | -0.186 | -0.004 | 0.023 | -0.04 | 0.024 | 0.007 | 0.015
15 | FAM53B (UniProt Q14153) | -0.125 | 0.473 (active) | 0.098 | 0.025 | -0.064 | 0.019 | -0.1 | – | – | 0.02 | -0.03 | -0.032 | 0.079 | 0.037 | 0.024 | 0.169 | -0.023 | 0.083 | -0.04 | -0.075
16 | GABPB1 (UniProt Q06547) | 0.181 | -0.001 | -0.028 | 0.005 | 0 | 0.036 | 0.097 | -0.043 | -0.042 | -0.052 | 0.021 | 0.192 | 0.018 | -0.194 | -0.004 | 0.026 | -0.071 | -0.082 | -0.016 | 0.024
